This is part of a sample that, as a whole, favours compounds with a hit. Of some 83,000 tested, about 20% had one in any assay.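 Plates (96-well) were seeded with cells, treated with compound at one concentration, and incubated for 48 hours before percent growth was determined.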 Unmarked numbers belong to inactive results. Activity calls are given as the source filed them. How the source made its calls: active means growth percent below 10; inactive means the rest.

Some test systems named below: DU-145 prostate; K-562 leukemia; MALME-3M melanoma; MDA-MB-231 breast; RXF 393 renal; SF-268 CNS; SF-295 CNS; SF-539 CNS; UACC-257 melanoma; M14 melanoma; HCT-15 colon; HT29 colon; SNB-75 CNS; SNB-19 CNS; U251 CNS; PC-3 prostate; SK-MEL-5 melanoma; UACC-62 melanoma; LOX IMVI melanoma; SK-MEL-28 melanoma.
Holding throughout (assay): NCI-60 one-dose screen, 48 h (100 = growth as untreated, 0 = no growth, -100 = all killed)
Holding throughout (conditions): 10 µM unless noted

Turning to `COc1cc(C)c2c(=O)c3c(oc2c1)C(=O)c1c(O)c(OC)cc(O)c1C3=O`, the growth is 26.8% in the test with DU-145 prostate; -23.8% (active) in the test on K-562 leukemia; -23.8% (active) in the test on MALME-3M melanoma; -0.877% (active) in the test on MDA-MB-231 breast; 13.1% in the test with RXF 393 renal; 21.5% in the test with SF-268 CNS. Also, the growth in the test with SF-295 CNS was 25.7%; in the test with SF-539 CNS, 5.8% (active); in the test with UACC-257 melanoma it was 54%; in the test on M14 melanoma it was 19.3%; with HCT-15 colon, 5.54% (active); in the test on HT29 colon, 68.1%. The growth is -13.2% (active) in the test on SNB-75 CNS; 20.2% in the test on SNB-19 CNS; 10.8% in the test on U251 CNS; -8.33% (active) with PC-3 prostate; -43.8% (active) with SK-MEL-5 melanoma; 22.5% with UACC-62 melanoma. Further, the growth in the test on LOX IMVI melanoma is 3.56% (active).

As to `CCN(CC)CCCC(C)Nc1cnc(C(=O)Nc2cc(C)cc3cccnc23)cn1` (stereo not drawn), the growth was 80.7% in the test on DU-145 prostate; 25.9% in the test with K-562 leukemia; 107% in the test on MALME-3M melanoma; 89.2% with MDA-MB-231 breast; 72.3% in the test with RXF 393 renal; 66.1% in the test with SF-268 CNS. The growth in the test on SF-295 CNS is 98.9%; with SF-539 CNS, 86.9%; with UACC-257 melanoma it was 71.7%; in the test on M14 melanoma, 98.6%; in the test on HCT-15 colon, 59.9%; in the test on HT29 colon, 37.3%. For the same molecule, the growth in the test on SNB-75 CNS is 78.3%; in the test on SNB-19 CNS, 89.2%; in the test on U251 CNS, 78.4%; in the test with PC-3 prostate it was 83.1%; in the test on SK-MEL-5 melanoma, 83.1%; in the test on UACC-62 melanoma, 98.6%. Further, the growth in the test with LOX IMVI melanoma is 87%.

`CN1CCN(Cc2ccc(NC(=O)c3cccc(C#Cc4cnc(N)c5ncccc45)c3F)cc2C(F)(F)F)CC1`: the growth with DU-145 prostate is -72.4% (active); with K-562 leukemia, -19.7% (active); in the test on MALME-3M melanoma it was -78.9% (active); in the test on MDA-MB-231 breast, -74.2% (active); in the test on RXF 393 renal it was -76.5% (active); in the test with SF-268 CNS, 67.2%. For the same molecule, the growth is 85.3% with SF-295 CNS; -29% (active) with SF-539 CNS; -61.6% (active) in the test on UACC-257 melanoma; -76.4% (active) with M14 melanoma; -57.2% (active) with HCT-15 colon; -55.5% (active) with HT29 colon. In addition, the growth was 53.9% in the test on SNB-75 CNS; 96.4% in the test with SNB-19 CNS; -88.2% (active) with U251 CNS; 30.7% with PC-3 prostate; 44.1% in the test with SK-MEL-5 melanoma; 55.5% in the test with UACC-62 melanoma. Moreover, the growth in the test with LOX IMVI melanoma is -88.8% (active).

Take `Cc1c(-c2ccc(-c3ccccc3F)cc2)nc2ccc(F)cc2c1C(=O)O`: the growth was 42.5% in the test with DU-145 prostate; 26.3% with K-562 leukemia; 62.8% in the test with MALME-3M melanoma; 65.2% in the test with MDA-MB-231 breast; 37.2% in the test with RXF 393 renal; 50.7% in the test on SF-268 CNS. The growth is 22.8% in the test on SF-295 CNS; 29% with SF-539 CNS; 19.8% in the test on UACC-257 melanoma; 53.7% in the test on M14 melanoma; 29% in the test with HCT-15 colon; 28.3% in the test with HT29 colon. For the same molecule, the growth is 60.9% with SNB-75 CNS; 41% with SNB-19 CNS; 31.9% with U251 CNS; 33.2% in the test on PC-3 prostate; 40.4% in the test with SK-MEL-5 melanoma; 39.5% in the test on UACC-62 melanoma. Also, the growth in the test on LOX IMVI melanoma was 9.11% (active).

With `CCN(CC)CCCC(C)Nc1cnc(C(=O)Nc2cccc3ccc(OC)nc23)cn1` (stereo not drawn), the growth is 78.8% with DU-145 prostate; -57.1% (active) in the test on K-562 leukemia; -69.8% (active) with MALME-3M melanoma; 71.8% in the test with MDA-MB-231 breast; 46% in the test with RXF 393 renal; 63% with SF-268 CNS. Further, the growth in the test on SF-295 CNS was 101%; in the test on SF-539 CNS, 0.457% (active); in the test with UACC-257 melanoma, -39% (active); in the test with M14 melanoma, -75.6% (active); with HCT-15 colon, -25.6% (active); in the test with HT29 colon it was -47.2% (active). For the same molecule, the growth in the test on SNB-75 CNS was 75.9%; with SNB-19 CNS it was 94.9%; in the test on U251 CNS, 56.1%; in the test with PC-3 prostate, 69.5%; in the test with SK-MEL-5 melanoma, 5.4% (active); in the test with UACC-62 melanoma, -57.8% (active). In addition, the growth with LOX IMVI melanoma was -89.9% (active).

As to `Cc1ccc(NC(=O)Cn2nncc2CN2C(=O)CSC2=O)cc1C`, the growth in the test on DU-145 prostate was 106%; in the test on K-562 leukemia, 106%; in the test on MALME-3M melanoma, 99%; in the test on MDA-MB-231 breast it was 111%; in the test with RXF 393 renal, 103%; with SF-268 CNS it was 98.5%. For the same molecule, the growth with SF-295 CNS is 103%; in the test on SF-539 CNS, 101%; in the test with UACC-257 melanoma it was 102%; with M14 melanoma, 105%; with HCT-15 colon, 94.5%; with HT29 colon it was 105%. The growth is 93.3% in the test on SNB-75 CNS; 97.9% in the test with SNB-19 CNS; 103% in the test on U251 CNS; 99.3% in the test with PC-3 prostate; 98.7% with SK-MEL-5 melanoma; 102% in the test with UACC-62 melanoma. For the same molecule, the growth in the test on LOX IMVI melanoma is 93.6%.

Take `COc1ccc(C(=O)/C=C/c2cn(-c3ccccc3)nc2-c2cccc(Nc3ccnc4cc(Cl)ccc34)c2)cc1`: the growth in the test on DU-145 prostate is 86.5%; in the test on K-562 leukemia it was 85.9%; with MALME-3M melanoma it was 57.4%; in the test on MDA-MB-231 breast it was 70.8%; in the test with RXF 393 renal, 95.2%; in the test with SF-268 CNS, 89.3%. For the same molecule, the growth is 106% in the test with SF-295 CNS; 103% in the test with SF-539 CNS; 90.1% in the test on UACC-257 melanoma; 110% with M14 melanoma; 101% in the test with HCT-15 colon; 104% with HT29 colon. Further, the growth with SNB-75 CNS is 99.5%; in the test on SNB-19 CNS, 93.2%; in the test with U251 CNS, 94.9%; with PC-3 prostate it was 87.4%; with SK-MEL-5 melanoma, 88.4%; in the test with UACC-62 melanoma, 89.9%. Moreover, the growth with LOX IMVI melanoma was 104%; in the test with SK-MEL-28 melanoma it was 95.3%.

`CC[C@H](Nc1nc(N)nc(C2CC2)c1C#N)c1nc2cccc(NCc3ccc(C(=O)NO)cc3)c2c(=O)n1-c1ccccc1`: the growth in the test on DU-145 prostate is -29.3% (active); in the test with K-562 leukemia it was -14% (active); in the test with MALME-3M melanoma, -2.35% (active); in the test on MDA-MB-231 breast, 2.7% (active); in the test on RXF 393 renal, -15.2% (active); in the test on SF-268 CNS, 4.22% (active). Besides, the growth in the test with SF-295 CNS was -26.9% (active); with SF-539 CNS, -0.037% (active); in the test with UACC-257 melanoma, -2.7% (active); with M14 melanoma, -18.6% (active); in the test with HCT-15 colon, 19%; with HT29 colon, 13.4%. Moreover, the growth with SNB-75 CNS was -2.59% (active); in the test on SNB-19 CNS, 7.25% (active); with U251 CNS, -4.25% (active); with PC-3 prostate it was 10.1%; with SK-MEL-5 melanoma, -29.5% (active); with UACC-62 melanoma it was -19% (active). Also, in the test with LOX IMVI melanoma, the growth was -89.2% (active).
